Source: PubChem BioAssay (Milwaukee Institute for Drug Discovery)
In the library only some 7.6% were active in any assay of this set; here they are far more common.
HCV NS3h FP – HCV NS3 helicase inhibitors, primary screen, biochemical, fluorescence polarization, ChemBridge library; Hepatitis C virus NS3 helicase; NS3h Cy5-dT15 DNA binding; inhibition, % at 100 µM; 16,000 tested, 1.6% active; AID 687043, 2013;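 active means inhibition above the average over every tested compound plus 3 SD, cut at about 40% in these data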
Cy5 interf NS3h – Cy5 fluorescence quenchers or enhancers, artefact control for HCV NS3 helicase inhibitor project, biochemical, ChemBridge library, Cy5 readout | Cy5-dT15 DNA with NS3h, fluorescence interference; actives lie on both sides; signal over control mean, under 1 quenches | fluorescence interference ratio at 100 µM | 16,000 tested, 6% active | AID 720488, 2013;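 active means compound fluorescence over control fluorescence at most 0.8, a quencher, or at least a set upper limit, an enhancer; inactive means ratio between 0.8 and the set upper limit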
Of the large screens only hits and unclear results are named; the others gave an inactive call.

CC(NC(=O)c1cc2n(n1)C(C(F)(F)F)CC(c1ccc(Br)cc1)N2)c1ccccc1 (stereo not given)	none
CC(C)N=C1NS(=O)(=O)c2cc([N+](=O)[O-])ccc21	none
CCC(C)NC(=O)COc1ccc2ccccc2c1 (stereo not given)	none
CCOC(=O)CCc1c(C)nc2c(C)c(-c3ccccc3)[nH]n2c1=O	Cy5 interf NS3h 1.21
CC(C)CC(=O)NS(=O)(=O)c1ccc(NC(=O)c2ccccc2Cl)cc1	none
COc1ccc(/C=C/C(=O)CC(=O)C(Cl)(Cl)Cl)cc1	none
COc1ccc(NC(=O)/C(C#N)=C\c2ccc(-c3ccc(C)cc3Br)o2)cc1	none
CCOC(=O)c1c(NC(C)=O)sc(C)c1-c1ccccc1	none
O=C(Nc1ccccc1)c1ccc(-c2ccccc2)cc1	Cy5 interf NS3h 1.23
COC(=O)CN(c1ccccc1Br)S(C)(=O)=O	none
O=C1S/C(=C\c2cccc(Cl)c2Cl)C(=O)N1c1ccccc1	none
Cc1cc(-c2ccccc2)nc2cc(C(=O)Nc3ccc(Cl)cc3)nn12	none
COC(=O)C(CC(C(=O)OC)C(=O)OC)C(=O)OC	none
COc1cc(C2CC(C(F)(F)F)n3ncc(C(=O)N4CCN(Cc5ccccc5)CC4)c3N2)cc(OC)c1OC (stereo not given)	none
CCOc1ccc(-c2cc(C)n3nc(C(=O)Nc4ccc(C(C)=O)cc4)cc3n2)cc1	Cy5 interf NS3h 0.666
CCc1ccccc1N1C(=O)/C(=C/c2cc(C)n(-c3cccnc3)c2C)C(=O)NC1=S	Cy5 interf NS3h 1.2
CC(C)(C)C1=C2OCC3COC2(O3)C(C(C)(C)C)=C(O)C1=O (stereo not given)	none
Cc1[nH]c2ccccc2c1/C=N\NC(=O)c1cccc([N+](=O)[O-])c1	Cy5 interf NS3h 0.63
CCOc1ccc(-c2cc(C)n3nc(C(=O)N4CCOCC4)cc3n2)cc1	none
CC1=NN(c2ccc(C)c(Cl)c2)C(=O)C1	Cy5 interf NS3h 0.72
O=C(CCN1C(=O)/C(=C/c2cccs2)SC1=S)Nc1ccc(F)cc1	none
O=C(O)c1cc(C(=O)O)c2cc(Cl)ccc2n1	none
COc1cc(/C=C2/SC(=S)NC2=O)ccc1OCc1ccc(I)cc1	none
CCc1ccccc1NC(=O)C(CC)c1ccccc1 (stereo not given)	none
COc1ccc(NC(=O)c2cnn3c2NC(c2ccccc2)CC3C(F)(F)F)cc1OC (stereo not given)	Cy5 interf NS3h 0.73
CCOc1ccc(NC(=S)NC(=O)c2ccc(OC)cc2)c([N+](=O)[O-])c1	none
CCOc1ccc(NC(=O)c2ccc(S(=O)(=O)N(C)C)cc2)c([N+](=O)[O-])c1	Cy5 interf NS3h 0.57
COc1cc(OC)c(C2NC(=S)NC(C)=C2C(=O)Nc2ccc(C)c(Cl)c2)cc1OC (stereo not given)	none
CC1(C)Cc2ccccc2C(/C(=N/O)C(=O)c2ccccc2)=N1	none
O=C(CSc1nnc(-c2ccc(Cl)cc2Cl)o1)Nc1ccccc1	none
COc1ccccc1CN1CCN(Cc2ccc(OC)c(OC)c2)CC1	none
COc1ccc(S(=O)(=O)N2CCN(C(=O)c3cccs3)CC2)cc1	Cy5 interf NS3h 0.69
O=C(c1ccccc1)c1ccc(N2CCN(C(=O)c3ccc(F)cc3)CC2)c(F)c1	none
CCC(=O)Nc1ccc(C(=O)Nc2c[nH]c(=O)[nH]c2=O)cc1	none
CC1=C(C(=O)Nc2cc(Cl)ccc2C)C(c2cccc(Br)c2)NC(=S)N1 (stereo not given)	none
O=C(CCCOc1ccc(Cl)cc1Cl)Nc1ncn[nH]1	none
COc1cc(/C=c2\sc3nc4ccccc4n3c2=O)cc(Br)c1OCc1ccccc1F	none
CCCCCNC(=O)c1ccc(C(=O)NCCCCC)cc1	none
O=C(CN(c1ccccc1)S(=O)(=O)c1ccccc1[N+](=O)[O-])N1CCOCC1	none
O=C(COc1ccc(Cl)cc1)Nc1ccc(I)cc1Cl	Cy5 interf NS3h 1.2
CS(=O)(=O)N1CCN(Cc2cccc3ccccc23)CC1	Cy5 interf NS3h 0.695
Cc1ccc(S(=O)(=O)N=C2C=CC(=O)C(Br)=C2)cc1	none
C/C(=N/N=C(\C)c1cccs1)C1C(=O)c2ccccc2C1=O	none
CCOC(=O)C1=C(C)N=c2s/c(=C\c3ccc(Br)o3)c(=O)n2C1c1ccc(F)cc1 (stereo not given)	none
O=C(COc1ccccc1)Nc1ccc(Cc2ccncc2)cc1	Cy5 interf NS3h 0.71
Cc1cc(/C=C2\SC(=O)NC2=O)c(C)n1-c1cccc([N+](=O)[O-])c1	none
COc1ccc(Br)cc1C(=O)Nc1ccc2oc(-c3ccccc3F)nc2c1	Cy5 interf NS3h 1.2
Cc1ccc(C(=O)O/N=C(/N)c2cccnc2)cc1[N+](=O)[O-]	Cy5 interf NS3h 0.66
COc1cc(/C=N\Nc2ccnc3cc(Cl)ccc23)ccc1O	Cy5 interf NS3h 0.34
O=S(=O)(Nc1ccc(O)cc1)c1ccc(Br)cc1	none
O=C1N/C(=N/N=C\c2ccccc2O)SC1Cc1ccc(Br)cc1 (stereo not given)	HCV NS3h FP 52
O=C(NCCNc1ccc([N+](=O)[O-])cc1)c1cccc(Br)c1	none
[O-][n+]1cc(O)c(Br)c2ccccc21	Cy5 interf NS3h 0.7
Cc1cc(Nc2ccc(C)c(Cl)c2)n2ncnc2n1	Cy5 interf NS3h 0.741
Cc1ccc(C)n1-c1cccc2cccnc12	Cy5 interf NS3h 0.0702
CCOC(=O)CC(O)(c1ccccc1)C(F)(F)C(F)F (stereo not given)	Cy5 interf NS3h 0.749
COc1cccc(C(=O)N2CCN(C3CC4CCC3C4)CC2)c1 (stereo not given)	Cy5 interf NS3h 0.68
COc1ccccc1N1CCN(/N=C\c2cc([N+](=O)[O-])ccc2Cl)CC1	none
COc1ccc2occ(C(=O)c3ccc([N+](=O)[O-])cc3)c2c1	none
CC1=C(C#N)c2nc(N)c(C#N)c(C)c2/C1=C\c1ccc(I)o1	none
CCOC(=O)C1=C(C)N=c2s/c(=C\c3ccc([N+](=O)[O-])o3)c(=O)n2C1c1cccs1 (stereo not given)	none
COc1ccc(-c2cc(-c3cc(Cl)ccc3O)[nH]n2)cc1OC	none
C=CCNCC(=O)Nc1sc2c(c1C(=O)OCC)CCCC2	none
Cc1ccc(C23CC4CC(CC(C(=O)O)(C4)C2)C3)cc1	none
COCCCNC(=O)CN(c1ccc(C)c(Cl)c1)S(C)(=O)=O	none
Nc1ccc(Cl)c(C(=O)Nc2ccccc2C(=O)O)c1	none
CN1CCN(C(=O)c2ccccc2NC(=O)CN2C(=O)c3ccccc3C2=O)CC1	Cy5 interf NS3h 0.768
CCOc1ccc(C(=O)NC(C)(C)C)cc1Cl	none
O=C(Nc1ccc(Cl)c(Cl)c1)C1C2CCC3C(CCC21)C3(Cl)Cl (stereo not given)	none
O=C(Nc1ccc(F)c([N+](=O)[O-])c1)c1ccc(OCc2ccccc2)cc1	none
CCOc1ccc(NC(=O)c2cccc(Oc3ccccc3)c2)c([N+](=O)[O-])c1	none
Cc1ccc2c(c1)N(C(=O)Nc1ccccc1)C(C)(C)CC2C (stereo not given)	none
COc1ccc(C/C(N)=N\OC(=O)Cc2ccc(OC)c(OC)c2)cc1	none
CCOC(=O)c1cnn2c(C(F)(F)F)c3c(nc12)-c1ccccc1CC3	none
